Several values for one entry are separate records, joined by “and”; a condition that tells them apart may be missing. Identical values can stand only once. Results filed as inconclusive are left out. A number with no mark means an inactive call. Activity calls are given as the source filed them. The call rests on the fitted dose curve; in most records, active means well fitted inhibition curve with a large enough effect; inconclusive means small, poorly fitted or top-dose-only effect; inactive means flat fitted curve, though single readings scatter.

For one experiment, the system named is CRL-7250. As to the kind of experiment: Cytotoxic Profiling of Annotated Libraries Using Quantitative High-Throughput Screening (AID 1296008). Further: potency means the concentration at half of the fitted maximal effect. On max response: on the % scale 0 is the no-effect control and ±100 the full control effect. The following applies: Five cell lines viability, CellTiter-Glo ATP luminescence, 48-72 h; max response: hits give low values. The gist of the method:
(§1)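 Cells exposed to compounds for 48 or 72 hr at 37 degrees Celsius. Viability read as ATP-coupled luminescence with CellTiter-Glo after 10 min at room temperature.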
On the technique in general: ATP-based viability assays read luminescence as a measure of living cells.

The test system of the next experiment is HEK293. The experiment is described as above. The settings on record: Five cell lines viability, CellTiter-Glo ATP luminescence, 48-72 h; max response: hits give low values. The gist of the method:
as §1

A further experiment has as its system HaCat. Described as above. The settings on record: Five cell lines viability, CellTiter-Glo ATP luminescence, 48-72 h; max response: hits give low values. The essentials: as §1
The next experiment concerns KB-3-1. The description is as above. The settings on record: Five cell lines viability, CellTiter-Glo ATP luminescence, 48-72 h; max response: hits give low values. The essentials:
as §1

The test system of a further experiment is NIH3T3. Described as above. The following applies: Five cell lines viability, CellTiter-Glo ATP luminescence, 48-72 h; max response: hits give low values. The gist of the method: as §1
In the next experiment the test system is MCC-13. As to the kind of experiment: qHTS assay to identify novel small-molecules to repurpose for Merkel cell carcinoma treatment (AID 1296009). Further: potency means the concentration at half of the fitted maximal effect. The settings on record: MCC and control cell lines, CellTiter-Glo viability, 72 h; series mostly up to 46 µM. The gist of the method: (§2)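 Dose-response viability screen; 72 hr exposure at 37 degree celsius; CellTiter-Glo added, 10 min room temperature, luminescence read; RLUs scaled between no-cell and DMSO wells.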
In general terms: qHTS replaces the single test concentration by a dilution series.

A further experiment deals with MCC-26. The description is as above. The following applies: MCC and control cell lines, CellTiter-Glo viability, 72 h; series mostly up to 46 µM. The essentials:
as §2

The subject of another experiment is P93_24. The experiment can be described thus: qHTS profiling for inhibitors of Plasmodium falciparum proliferation (AID 504749).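 Further: 0% = DMSO vehicle and full inhibition = artemisinin control.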 The settings on record: P. falciparum in erythrocytes, SYBR Green DNA, 72 h; series mostly up to 28.7 µM. The essentials: (§3)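 Each compound contacts P. falciparum-infected red blood cells for 72 h at 37 C; lysis buffer (Tris, EDTA, saponin, Triton X, SYBR Green I) is added and fluorescence measured next morning; values normalized to controls.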

A further experiment relates to P94_40. Described as above. The settings on record: P. falciparum in erythrocytes, SYBR Green DNA, 72 h; series mostly up to 28.7 µM. The essentials:
as §3

A further experiment has as its system PAD. The description is as above. The following applies: P. falciparum in erythrocytes, SYBR Green DNA, 72 h; series mostly up to 28.7 µM. The essentials:
as §3

The test system of the next experiment is PC15. The experiment is described as above. The settings on record: P. falciparum in erythrocytes, SYBR Green DNA, 72 h; series mostly up to 28.7 µM. The essentials:
as §3

For the next experiment, the system named is PC26. The description is as above. The settings on record: P. falciparum in erythrocytes, SYBR Green DNA, 72 h; series mostly up to 28.7 µM. The gist of the method:
as §3

The subject of another experiment is PC49. The experiment is described as above. The settings on record: P. falciparum in erythrocytes, SYBR Green DNA, 72 h; series mostly up to 28.7 µM. The gist of the method: as §3
Another experiment relates to SC27B. Described as above. The settings on record: P. falciparum in erythrocytes, SYBR Green DNA, 72 h; series mostly up to 28.7 µM. The essentials: as §3
In a further experiment the test system is TAB109. The description is as above. The settings on record: P. falciparum in erythrocytes, SYBR Green DNA, 72 h; series mostly up to 28.7 µM. The gist of the method:
as §3

Another experiment has as its system TAB113. Described as above. The following applies: P. falciparum in erythrocytes, SYBR Green DNA, 72 h; series mostly up to 28.7 µM. The gist of the method: as §3
A further experiment has as its system TAB165. Described as above. The settings on record: P. falciparum in erythrocytes, SYBR Green DNA, 72 h; series mostly up to 28.7 µM. The gist of the method: as §3
The subject of a further experiment is W2. Described as above. The settings on record: P. falciparum in erythrocytes, SYBR Green DNA, 72 h; series mostly up to 28.7 µM. The gist of the method:
as §3

For another experiment, the system named is HEK293T. The experiment can be described thus: qHTS assay to identify novel small-molecules to repurpose for Merkel cell carcinoma treatment (AID 1296009). Further: potency means the concentration at half of the fitted maximal effect. The settings on record: MCC and control cell lines, CellTiter-Glo viability, 72 h; at 44.8 µM (top of the series) unless noted. The essentials: as §2
Further: nearly all actives have a fitted effect of over 60% in size.

In the case of `CCCCCOC(=O)Nc1nc(=O)n([C@@H]2O[C@H](C)[C@@H](O)C2O)cc1F` (stereo not given in full), the max response is 0.279% with CRL-7250; -5.3% in the experiment on HEK293; -7.75% with HaCat; -1.34% in the experiment with KB-3-1; 2.26% in the experiment on NIH3T3. Besides, the Potency entry in the experiment with MCC-13 and in the experiment on MCC-26 was “inactive” each time.
As for `CCNC(=O)CCCC=CC[C@@H]1[C@H](C=CC(O)CCc2ccccc2)[C@@H](O)C[C@@H]1O` (stereo not given in full), the max response was -10.2% in the experiment on CRL-7250; -24.5% in the experiment on HEK293; 4.63% in the experiment with HaCat; 9.82% with KB-3-1; -1.84% in the experiment on NIH3T3. Moreover, the Potency entry with MCC-13 and in the experiment with MCC-26 was “inactive” each time.
As for `CCOc1ccccc1N=Nc1c(C)[nH]n(-c2nc(-c3ccccc3)cs2)c1=O`, the max response with CRL-7250 is -16.1%; in the experiment with HEK293, -20.4%; in the experiment on HaCat, -4.82%; in the experiment with KB-3-1, -0.405%; in the experiment with NIH3T3, -3.32%. Also, the Potency result in the experiment on MCC-13 and in the experiment with MCC-26 was “inactive” each time.
For the compound `CSc1cccc(Nc2ncc3cc(-c4c(Cl)cccc4Cl)c(=O)n(C)c3n2)c1`, the Potency in the experiment on CRL-7250 was 235 nM (active); with HEK293 it was 13.2 µM (active); with NIH3T3 it was 0.332 µM (active). For the same compound, the max response with HaCat is -17.3%; in the experiment with KB-3-1 it was 7.1%. Further, the Potency entry in the experiment on MCC-13 is “inactive”.
As to `OC1CCC(Nc2ncc3nc(Nc4c(F)cc(F)cc4F)n([C@@H]4CCOC4)c3n2)CC1` (stereo not given in full), the compound was classed as inactive in the experiment on CRL-7250 and in the experiment on NIH3T3. For the same compound, the max response in the experiment with HEK293 was -2.09%; in the experiment on HaCat it was -6.12%; with KB-3-1 it was 8.34%. For the same compound, the Potency result with MCC-13 and in the experiment with MCC-26 was “inactive” throughout.
Take `O=C1C(CCC(O)c2ccc(F)cc2)C(c2ccc(O)cc2)N1c1ccc(F)cc1` (stereo not given): the Potency result in the experiment with P93_24, in the experiment on P94_40, in the experiment on PAD, in the experiment on PC26, with SC27B and with TAB109 was “inactive” throughout. The Potency result in the experiment on TAB113, with TAB165, with W2, with MCC-13 and with MCC-26 was “inactive” each time. Moreover, the compound was classed as inactive with PC15, with PC49, in the experiment on HEK293 and with HEK293T. The max response with CRL-7250 was -5.06%; in the experiment with HaCat, 3.02%; in the experiment on KB-3-1, -2.23%; in the experiment with NIH3T3, 1.16%.
In the case of `OC[C@H]1O[C@@H](OCCc2ccc(O)cc2)[C@H](O)[C@@H](O)[C@H]1O`, the max response in the experiment on CRL-7250 is -2.13%; in the experiment with HEK293, 0.731%; in the experiment on HaCat it was -11.4%; in the experiment with KB-3-1 it was -11.7%; in the experiment with NIH3T3, 2.07%. Moreover, the Potency result in the experiment on MCC-13 and with MCC-26 was “inactive” each time.
`CCc1cccc(CC)c1NC(=O)N1Cc2[nH]nc(NC(=O)c3ccc(N4CCN(C)CC4)cc3)c2C1`: the Potency is 16.6 µM (active) and 10.3 µM (active) in the experiment with CRL-7250; 8.2 µM (active) in the experiment with HEK293; 26.4 µM (active) and 18.4 µM (active) in the experiment on HaCat; 7.43 µM (active) and 4.61 µM (active) with KB-3-1; 13.2 µM (active) in the experiment on NIH3T3; 20.9 µM (active) with MCC-26. Besides, the Potency entry with MCC-13 is “inactive”.
On to `CC[C@@H]([C@H](C)O)n1ncn(-c2ccc(N3CCN(c4ccc(OCC5CO[C@@](Cn6cncn6)(c6ccc(F)cc6F)C5)cc4)CC3)cc2)c1=O` (stereo not given in full), for which the max response is -19.5% in the experiment with CRL-7250, -20.3% in the experiment on HaCat, -2.24% in the experiment with KB-3-1 and -23.9% in the experiment on NIH3T3. For the same compound, the Potency in the experiment on HEK293 was 14.8 µM (active). For the same compound, the Potency entry in the experiment on MCC-13 and in the experiment with MCC-26 was “inactive” throughout.
As to `CCNC(=O)[C@H]1O[C@@H](n2cnc3c(N)nc(NCCc4ccc(CCC(=O)O)cc4)nc32)[C@H](O)[C@H]1O`, the max response is 4.93% in the experiment on CRL-7250, -10.6% in the experiment on HaCat and -0.875% in the experiment with KB-3-1. In addition, the result in the experiment on HEK293, in the experiment with NIH3T3 and with HEK293T was inactive. Also, the Potency entry in the experiment on MCC-13 and with MCC-26 was “inactive” throughout.
Turning to `OC[C@H]1O[C@@H](O[C@H]2[C@@H](O)[C@@](O)(CO)O[C@@H]2CO)[C@H](O)[C@@H](O)[C@@H]1O`, the max response was -0.0942% with CRL-7250; -3.28% in the experiment on HEK293; 1.22% with HaCat; -0.101% in the experiment with KB-3-1; 2.52% with NIH3T3. Moreover, the Potency entry in the experiment with MCC-13 and in the experiment with MCC-26 was “inactive” in each case.
In the case of `CCOC(=O)[C@H]1O[C@H]1C(=O)N[C@@H](CC(C)C)C(=O)NCCC(C)C`, the max response in the experiment with CRL-7250 is -2.98%; with HaCat, -0.586%; in the experiment with KB-3-1, 0.158%; with NIH3T3 it was 1.05%. The call in the experiment with HEK293 and with HEK293T was inactive. The Potency entry with MCC-13 and in the experiment with MCC-26 was “inactive” throughout.
As for `Cc1ccc2c(=O)c3cccc(CC(=O)O)c3oc2c1C`, the max response is -6.92% in the experiment on CRL-7250 and -14.4% in the experiment with HaCat. In addition, the compound was classed as inactive in the experiment on HEK293, with KB-3-1, in the experiment on NIH3T3 and with HEK293T. The Potency entry with MCC-13 and with MCC-26 was “inactive” throughout.

Values taken from PubChem BioAssay (NCATS).
